From a collection of fitness landscapes (doi:10.1016/j.celrep.2020.107928)
Over roughly 81,000 sequences, “one-hybrid fitness for binding parS DNA” has its median near -0.17; the highest 2% begin near 0.51. The entries come from a sample that favours the highest values as a whole.

B1: Caulobacter ParB omega fusion; a variant is named by its letters at X, in order, B8GW30 (parent)
chain: MESVVVGEPGMSEGRRGLGRGLSALLGEVDAAPAQAPGEQLGGSREAPIEILQRNPDQPRRTFREEDLEDLSNSIREKGVLQPILVRPSPDTAGEYQIVAGERAWRAAQRAGLKTVPIMVRELDDLAVLEIGIIENVQRADLNVLEEALSYKVLMEKFERTQENIAQTIGKSXSHVANXMRLLXLPDEVQSYLVSGELTAXHARAIAAAADPVALAKQIIEGGLSVRETEALARKAPNLSAGKSKGGRPPRVKDTDTQALESDLSSVLGLDVSIDHRGSTGTLTITYATLEQLDDLCNRLTRGI

Variants of: B1
Experiment: one-hybrid fitness for binding parS DNA (scaled: cognate 1, non-cognate 0); higher = stronger binding
Conditions: with parS DNA site
How it was run: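 Caulobacter ParB libraries with four specificity codons randomised were screened by bacterial one-hybrid selection in the E. coli USO strain, using a HIS3 reporter whose site lies 19 bp from the promoter. Selection ran for 48 hours at 37°C on M9 lacking histidine, with 0.1 mM IPTG and 5 mM 3-AT. Plasmids were Illumina-sequenced before and after selection, three replicate libraries were pooled, and variants with under 10 reads were dropped. Fitness is the log change in each variant's read ratio to wild type, rescaled against the cognate and non-cognate sites.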

| Variant | one-hybrid fitness for binding parS DNA |
| --- | --- |
| QHDH | ≤ 0.2 |
| KIRG | ≤ 0.2 |
| MVRP | ≤ 0.2 |
| RAAK | ≤ 0.2 |
| RAAF | 0.242 |
| RAFH | 0.204 |
| RAFD | ≤ 0.2 |
| RAFT | 0.847 |
| RAAT | 0.909 |
| CANR | ≤ 0.2 |
| WEPV | ≤ 0.2 |
| HEHL | ≤ 0.2 |
| CTTW | ≤ 0.2 |
| FEAS | ≤ 0.2 |
| RTFA | 0.592 |
| DTAA | ≤ 0.2 |
| RTAA | 0.579 |
| DTFA | ≤ 0.2 |
| QTHE | ≤ 0.2 |
| PSQT | ≤ 0.2 |
| QCPA | ≤ 0.2 |
| YTPS | ≤ 0.2 |
| RLFA | 0.606 |
| RLAA | 0.582 |

| Variant | one-hybrid fitness for binding parS DNA |
| --- | --- |
| DLFA | ≤ 0.2 |
| KLFA | ≤ 0.2 |
| NLAA | ≤ 0.2 |
| DLAA | ≤ 0.2 |
| IAKG | ≤ 0.2 |
| FVAR | ≤ 0.2 |
| RFWP | ≤ 0.2 |
| RFIG | 0.685 |
| RFWS | 0.836 |
| RFIC | 0.657 |
| RFIS | 0.777 |
| RFID | ≤ 0.2 |
| RFIH | ≤ 0.2 |
| NFIG | ≤ 0.2 |
| RFPG | 0.502 |
| RFPC | 0.424 |
| RFIP | ≤ 0.2 |
| RFWN | ≤ 0.2 |
| EHMG | ≤ 0.2 |
| LHVL | ≤ 0.2 |
| AIIN | ≤ 0.2 |
| FIYG | ≤ 0.2 |
| PRHT | ≤ 0.2 |
| KCHS | ≤ 0.2 |

| Variant | one-hybrid fitness for binding parS DNA |
| --- | --- |
| KAGT | ≤ 0.2 |
| QCPW | ≤ 0.2 |
| RFLN | 0.415 |
| RFPH | ≤ 0.2 |
| RFYS | 1.01 |
| RFLS | 0.997 |
| RFYP | ≤ 0.2 |
| RFRD | ≤ 0.2 |
| RFPD | ≤ 0.2 |
| RFRS | 0.954 |
| RFRN | 0.429 |
| RFYD | ≤ 0.2 |
| RFPS | 0.551 |
| RFLD | ≤ 0.2 |
| PVIC | ≤ 0.2 |
| MHEG | ≤ 0.2 |
| VPDG | ≤ 0.2 |
| LNYC | ≤ 0.2 |
| HRFQ | ≤ 0.2 |
| VPPW | ≤ 0.2 |
| RFQA | 0.579 |
| KFQA | ≤ 0.2 |
| DFQA | ≤ 0.2 |
| SFRA | ≤ 0.2 |

| Variant | one-hybrid fitness for binding parS DNA |
| --- | --- |
| NFRA | ≤ 0.2 |
| RFPA | ≤ 0.2 |
| RFYA | 0.578 |
| RFRA | 0.602 |
| RFCA | 0.518 |
| RFIA | 0.373 |
| ANER | ≤ 0.2 |
| NGTK | ≤ 0.2 |
| GATP | ≤ 0.2 |
| TTRY | ≤ 0.2 |
| HALT | ≤ 0.2 |
| WTPL | ≤ 0.2 |
| KHYV | ≤ 0.2 |
| QFRS | ≤ 0.2 |
| RFWD | ≤ 0.2 |
| RFHT | 0.853 |
| RFWT | 0.649 |
| DFDT | ≤ 0.2 |
| RFGT | 0.775 |
| RFGP | ≤ 0.2 |
| NFGT | ≤ 0.2 |
| RFHD | ≤ 0.2 |
| NFWT | ≤ 0.2 |
| RFDT | 0.693 |

| Variant | one-hybrid fitness for binding parS DNA |
| --- | --- |
| RFDR | ≤ 0.2 |
| DFHT | ≤ 0.2 |
| FTEL | ≤ 0.2 |
| WFGR | ≤ 0.2 |
| AVPM | ≤ 0.2 |
| IHAA | ≤ 0.2 |
| GDDN | ≤ 0.2 |
| RFST | 0.841 |
| RFRH | 0.219 |
| RFIT | 0.508 |
| NFRT | ≤ 0.2 |
| RFYT | 0.801 |
| RFCT | 0.725 |
| RFPT | 0.376 |
| SFCT | ≤ 0.2 |
| NFST | ≤ 0.2 |
| RFRT | 0.9 |
| RFCR | ≤ 0.2 |
| RFSN | 0.377 |
| SRLA | ≤ 0.2 |
| RPYM | ≤ 0.2 |
| QLWS | ≤ 0.2 |
| QWRP | ≤ 0.2 |
| YTDG | ≤ 0.2 |

| Variant | one-hybrid fitness for binding parS DNA |
| --- | --- |
| VYTC | ≤ 0.2 |
| AQSP | ≤ 0.2 |
| FRLV | ≤ 0.2 |
| MRTY | ≤ 0.2 |
| RFLT | 0.75 |
| RFNT | 0.862 |
| RFQD | ≤ 0.2 |
| RFNN | 0.411 |
| RFQP | ≤ 0.2 |
| RFQT | 0.8 |
| RFNP | ≤ 0.2 |
| RFLP | ≤ 0.2 |
| DFLT | ≤ 0.2 |
| WYGN | ≤ 0.2 |
| YMRM | ≤ 0.2 |
| YQRV | ≤ 0.2 |
| AIED | ≤ 0.2 |
| TPRA | ≤ 0.2 |
| QTSF | ≤ 0.2 |
| AAYQ | ≤ 0.2 |
| WMAR | ≤ 0.2 |
| RVYY | 0.495 |
| RVKY | 0.664 |
| RVRY | 0.583 |

| Variant | one-hybrid fitness for binding parS DNA |
| --- | --- |
| RVDY | 0.427 |
| RVVY | 0.413 |
| RVLY | 0.508 |
| RCLY | 0.49 |
| TIST | ≤ 0.2 |
| CHTY | ≤ 0.2 |
| TCYR | ≤ 0.2 |
| QKCY | ≤ 0.2 |
| TNVQ | ≤ 0.2 |
| CETD | ≤ 0.2 |
| ADRH | ≤ 0.2 |
| QVQF | ≤ 0.2 |
| RRRH | 0.592 |
| RRYP | ≤ 0.2 |
| RRIS | 0.753 |
| RRYS | 0.68 |
| RRDH | ≤ 0.2 |
| RRWD | ≤ 0.2 |
| RRYD | ≤ 0.2 |
| RRIN | 0.304 |
| RRIH | ≤ 0.2 |
| RRWP | ≤ 0.2 |
| RRYH | ≤ 0.2 |
| RRWS | 0.772 |

| Variant | one-hybrid fitness for binding parS DNA |
| --- | --- |
| VFKT | ≤ 0.2 |
| HRKK | ≤ 0.2 |
| QLWG | ≤ 0.2 |
| RFHY | 0.462 |
| RRRS | 0.67 |
| RRLS | 0.701 |
| RRRD | ≤ 0.2 |
| RRLN | 0.396 |
| RRPS | 0.757 |
| RRLD | ≤ 0.2 |
| RRRP | 0.203 |
| RRPN | 0.246 |
| RRPD | ≤ 0.2 |
| MLQR | ≤ 0.2 |
| HTWN | ≤ 0.2 |
| YCLV | ≤ 0.2 |
| VKKI | ≤ 0.2 |
| VDFT | ≤ 0.2 |
| LALR | ≤ 0.2 |
| QPAK | ≤ 0.2 |
| VVMR | ≤ 0.2 |
| VDRK | ≤ 0.2 |
| NEFY | ≤ 0.2 |
| RKIP | ≤ 0.2 |

| Variant | one-hybrid fitness for binding parS DNA |
| --- | --- |
| RKIS | 0.958 |
| RKPH | ≤ 0.2 |
| RKPS | 0.682 |
| RKYH | ≤ 0.2 |
| RKLD | ≤ 0.2 |
| RKLP | ≤ 0.2 |
| RKID | ≤ 0.2 |
| RKPN | ≤ 0.2 |
| RKLS | 0.876 |
| RKYS | 0.857 |
| RKYP | ≤ 0.2 |
| AWGT | ≤ 0.2 |
| HHGR | ≤ 0.2 |
| DVDS | ≤ 0.2 |
| SCTT | ≤ 0.2 |
| KNMC | ≤ 0.2 |
| RKRH | ≤ 0.2 |
| RKRN | 0.347 |
| RKWD | ≤ 0.2 |
| RKWN | 0.364 |
| RKRS | 0.747 |
| RKWS | 0.955 |
| IFGG | ≤ 0.2 |
| PIND | ≤ 0.2 |

| Variant | one-hybrid fitness for binding parS DNA |
| --- | --- |
| RLLM | 0.372 |
| RMLG | 1.01 |
| RCLG | 1.01 |
| RMLM | 0.363 |
| RSLF | 0.228 |
| RDLG | ≤ 0.2 |
| RELG | 0.217 |
| RLLG | 1.02 |
| RPLG | ≤ 0.2 |
| RLLR | ≤ 0.2 |
| RMLF | 0.238 |
| RSLG | 0.987 |
| LDYT | ≤ 0.2 |
| HWFG | ≤ 0.2 |
| EKQG | ≤ 0.2 |
| CHLC | ≤ 0.2 |
| FSIV | ≤ 0.2 |
| ATPA | ≤ 0.2 |
| KWRR | ≤ 0.2 |
| QQPM | ≤ 0.2 |
| ALLC | ≤ 0.2 |
| TRRD | ≤ 0.2 |
| NQPG | ≤ 0.2 |
| PPRF | ≤ 0.2 |

| Variant | one-hybrid fitness for binding parS DNA |
| --- | --- |
| RILK | ≤ 0.2 |
| RILG | 0.993 |
| RILF | 0.269 |
| YPTC | ≤ 0.2 |
| MMSV | ≤ 0.2 |
| EQTA | ≤ 0.2 |
| ACKY | ≤ 0.2 |
| RNEY | ≤ 0.2 |
| RNEG | 0.677 |
| RNEC | 0.613 |
| RNES | 0.776 |
| RNEI | ≤ 0.2 |
| RNED | ≤ 0.2 |
| RNEN | ≤ 0.2 |
| RNEP | ≤ 0.2 |
| RNEH | ≤ 0.2 |
| FPSI | ≤ 0.2 |
| MKLG | ≤ 0.2 |
| VKMN | ≤ 0.2 |
| KPPS | ≤ 0.2 |
| RADQ | ≤ 0.2 |
| RANK | ≤ 0.2 |
| RADF | ≤ 0.2 |
| RANR | ≤ 0.2 |

| Variant | one-hybrid fitness for binding parS DNA |
| --- | --- |
| RANC | 0.98 |
| RADC | 0.856 |
| QRLS | ≤ 0.2 |
| RCPM | 0.203 |
| QMWS | ≤ 0.2 |
| SDGC | ≤ 0.2 |
| MATR | ≤ 0.2 |
| VQVL | ≤ 0.2 |
| PGTH | ≤ 0.2 |
| KCMT | ≤ 0.2 |
| GHPI | ≤ 0.2 |
| YKKF | ≤ 0.2 |
| RILT | 0.89 |
| RPLT | ≤ 0.2 |
| RDLT | ≤ 0.2 |
| RILN | 0.422 |
| RMLT | 0.974 |
| RSLT | 0.846 |
| RILD | ≤ 0.2 |
| RMLP | ≤ 0.2 |
| RSLH | 0.207 |
| RSLP | ≤ 0.2 |
| RMLD | ≤ 0.2 |
| RCLT | 0.966 |

| Variant | one-hybrid fitness for binding parS DNA |
| --- | --- |
| QFVS | ≤ 0.2 |
| EYRS | ≤ 0.2 |
| FKLR | ≤ 0.2 |
| GPRL | ≤ 0.2 |
| HRFW | ≤ 0.2 |
| QVAA | ≤ 0.2 |
| QNKG | ≤ 0.2 |
| GITA | ≤ 0.2 |
| YHLM | ≤ 0.2 |
| YQRH | ≤ 0.2 |
| STFL | ≤ 0.2 |
| RKSE | ≤ 0.2 |
| PSQM | ≤ 0.2 |
| HSHL | ≤ 0.2 |
| RHLP | ≤ 0.2 |
| RTLF | 0.267 |
| RHLT | 0.834 |
| RHLN | 0.376 |
| RTLK | ≤ 0.2 |
| RTLT | 0.936 |
